The whole screen tested about 310,000 compounds, of which about 14,000 (4.5%) showed an effect of 50% or more. Effects have a minus sign here. Only a selection was taken, and strong results are over-represented in it overall.
Target: human ether-à-go-go-related gene (hERG) potassium channel (human, UniProt Q12809)
Experiment: primary screen, population patch clamp on CHO cells stably expressing hERG; higher = less effect of the substance
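Further: peak tail current of the secondary pulse compared with the same well before compound.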

Chain of human ether-à-go-go-related gene (hERG) potassium channel (Q12809 whole entry, looked up): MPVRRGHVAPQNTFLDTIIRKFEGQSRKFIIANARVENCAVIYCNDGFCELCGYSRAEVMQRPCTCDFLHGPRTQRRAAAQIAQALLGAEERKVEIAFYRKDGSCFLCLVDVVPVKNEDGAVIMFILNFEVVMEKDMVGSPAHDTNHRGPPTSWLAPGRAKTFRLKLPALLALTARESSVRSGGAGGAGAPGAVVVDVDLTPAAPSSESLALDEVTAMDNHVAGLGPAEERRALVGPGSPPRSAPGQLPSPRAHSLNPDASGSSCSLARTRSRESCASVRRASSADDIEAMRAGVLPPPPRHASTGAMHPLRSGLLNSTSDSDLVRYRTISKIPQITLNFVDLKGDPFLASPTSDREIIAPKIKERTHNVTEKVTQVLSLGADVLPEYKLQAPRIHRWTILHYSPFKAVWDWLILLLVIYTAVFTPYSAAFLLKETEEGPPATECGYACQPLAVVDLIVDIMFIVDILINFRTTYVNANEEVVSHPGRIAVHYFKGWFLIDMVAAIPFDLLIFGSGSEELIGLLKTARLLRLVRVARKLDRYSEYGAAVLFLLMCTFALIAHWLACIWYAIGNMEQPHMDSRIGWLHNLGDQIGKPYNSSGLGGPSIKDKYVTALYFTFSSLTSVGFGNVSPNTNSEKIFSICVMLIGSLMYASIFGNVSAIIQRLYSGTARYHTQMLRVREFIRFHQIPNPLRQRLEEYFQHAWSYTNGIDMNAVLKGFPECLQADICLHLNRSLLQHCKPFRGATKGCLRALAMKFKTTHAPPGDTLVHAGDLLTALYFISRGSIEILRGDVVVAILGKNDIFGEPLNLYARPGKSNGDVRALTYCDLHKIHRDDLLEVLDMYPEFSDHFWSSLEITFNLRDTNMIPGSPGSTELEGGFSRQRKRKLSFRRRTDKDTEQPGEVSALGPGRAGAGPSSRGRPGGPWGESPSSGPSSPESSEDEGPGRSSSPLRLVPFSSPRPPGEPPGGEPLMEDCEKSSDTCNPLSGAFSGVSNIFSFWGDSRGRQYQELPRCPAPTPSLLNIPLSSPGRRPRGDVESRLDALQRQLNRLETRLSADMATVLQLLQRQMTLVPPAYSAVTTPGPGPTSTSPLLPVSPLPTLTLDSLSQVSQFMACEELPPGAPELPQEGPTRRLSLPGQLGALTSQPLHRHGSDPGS

| SMILES | hERG current change (%, negative = inhibition) at 10uM |
| --- | --- |
| CCN1CCc2c(sc(NC(=O)Cc3ccccc3)c2C(=O)OC)C1.Cl | -51.5% |
| CCOC(=O)C1CCN(C(=O)c2cccc(S(=O)(=O)N3c4ccccc4CC3C)c2)CC1 (stereo not shown) | -35.7% |
| CC(=O)c1ccc(OCC(O)CN2CCN(c3ccccn3)CC2)cc1.Cl (stereo not shown) | -25.8% |
| CN1CCN(CC(O)Cn2c3ccccc3c3ccccc32)CC1.O=C(O)C(=O)O (stereo not shown) | 3.46% |
| COc1ccc(S(=O)(=O)NC(C)(C)C)cc1-c1nnc2c3ccccc3c(C)nn12 | -5.05% |
| Cl.c1coc(Cn2nnnc2CN2CCN(C3CCCCC3)CC2)c1 | -41.4% |
| Cc1ccc(NC(=O)C2CCCN(C(=O)c3ccc(Cl)cc3)C2)cc1C (stereo not shown) | -19.6% |
| Cc1cc(C(=O)Nc2ccc3[nH]ccc3c2)no1 | 6.46% |
| OCCOCCn1c(C2CCCN2c2nc(-c3ccc(F)cc3)cs2)nc2cc(Cl)c(Cl)cc21 (stereo not shown) | -28.7% |
| Cc1ccc(CN2CCC(c3cc(-c4cccs4)n[nH]3)CC2)cc1 | -82.1% |
| Cc1ccccc1C(=O)NC1CCN(Cc2nnnn2CCc2ccccc2)CC1 | -8.14% |
| COc1ccc(CNC(=S)NCc2ccc(OC(C)C)cc2)cc1 | -3.86% |
| O=C(CSc1nc2ccccc2c(=O)n1CC1CCCO1)NCc1ccccc1 (stereo not shown) | -11% |
| COCC1CCN(C(=O)c2cc(COc3ccc(F)cc3F)on2)C1 (stereo not shown) | -13.2% |
| O=C(O)C(=O)O.OCCNCCCOc1ccc(Cl)cc1Br | -54.9% |
| C=CCOc1ccc(Br)cc1CNC(C)(C)C.Cl | -14.7% |
| O=C(CN(Cc1ccc2c(c1)OCO2)C(=O)CNS(=O)(=O)c1ccccc1)NCc1ccco1 | -22% |
| COc1ccc(N2CCN(c3cc(C)c4cccc(C)c4n3)CC2)cc1 | 22.7% |
| COCCCNC(=O)Cn1cnc2sc(C)c(S(=O)(=O)N3CC(C)CC(C)C3)c2c1=O (stereo not shown) | -0.637% |
| COc1ccc(C(=O)c2ccc([N+](=O)[O-])cc2Cl)cc1 | -16.2% |
| COCCCNC(=O)c1sc2ncnc(N3CCc4ccccc4C3)c2c1C | -23.9% |
| CCOC(=O)N1CCN(C(=O)c2ccc3nc4ccc(Cl)cc4c(=O)n3c2)CC1 | -45.9% |

| SMILES | hERG current change (%, negative = inhibition) at 10uM |
| --- | --- |
| COCc1cc(C)nc(SCC(=O)c2ccc(O)c(O)c2)c1C#N | 6.86% |
| Fc1cccc(CNCCc2c[nH]c3ccccc23)c1.O=C(O)C(=O)O | -7.63% |
| CCCCc1cc(=O)oc2cc(C)cc(OCC(=O)Nc3cccnc3)c12 | 26.7% |
| COCCCN(Cc1cccs1)S(=O)(=O)c1c[nH]c(C(=O)OC)c1 | -8.01% |
| COc1cc(-c2nc(S(=O)(=O)c3ccc(Cl)cc3)c(N3CCOCC3)o2)cc(OC)c1OC | -3.17% |
| Cc1cc(NCCCN(C)C)n2c(nc3ccccc32)c1C#N | -1.49% |
| COc1ccc(NC(=O)C(=O)NCCN2CCN(C(=O)c3ccco3)CC2)cc1 | -11.1% |
| CCCNC(=O)C(Cc1cccc(OC)c1)NC(=O)c1ccc(C#N)cc1 (stereo not shown) | -7.8% |
| COc1ccccc1NC(=O)C(C)OC(=O)c1cccc(-n2cnnn2)c1 (stereo not shown) | -35.2% |
| CCOC(=O)C(Sc1ncn[nH]1)c1ccccc1 (stereo not shown) | -3.76% |
| CC1CCN(CC(O)COc2ccc(C(=O)c3ccccc3)cc2)CC1 (stereo not shown) | -67.4% |
| CCOC(=O)c1sc2nc(N3CCCC3)c3c(c2c1N)CC(C)(C)OC3 | 10.4% |
| Cl.N=c1n(CCN2CCCCC2)c2ccccc2n1CC(O)c1ccc(Cl)c(Cl)c1 (stereo not shown) | -105% |
| CCNC(=O)c1ccc2c(c1)C1C3CCC(C3)C1C(c1ccccc1)N2 (stereo not shown) | -5.8% |
| NS(=O)(=O)c1ccc(CCNC(=S)NC2CCCC2)cc1 | 11.2% |
| NC(=S)N/N=C1\CC(c2ccc3c(c2)OCCO3)Oc2ccc(F)cc21 (stereo not shown) | 12.9% |
| COC(=O)c1ccc(NC(=S)NCCc2cccc(C)c2)cc1 | -2.3% |
| COc1ccc(CNC2CCCc3ccccc32)c(OC)c1 (stereo not shown) | -36.9% |
| COc1ccccc1N(C)S(=O)(=O)c1ccc(C(=O)NCc2ccc3c(c2)OCO3)cc1 | 4.2% |
| O=C(O)c1cc([N+](=O)[O-])ccc1N1CCC(Cc2ccccc2)CC1 | -4.42% |
| CCNCCC(CCC(C)C)c1ccc2c(c1)OCO2 (stereo not shown) | -72% |
| CC1CCN(C2=NN3C(=N)/C(=C\c4ccc(OC(=O)c5ccco5)cc4)C(=O)N=C3S2)CC1 | 12.6% |

| SMILES | hERG current change (%, negative = inhibition) at 10uM |
| --- | --- |
| COc1ccccc1CNC(=O)C1CCN(c2ncnc3c2nc2n3CCCCC2)CC1 | 6.69% |
| O=c1cc(-c2ccccc2)c2ccc(O)c(CN3CCCCC3)c2o1 | -8.89% |
| CCC(C(=O)OCCN(CC)CC)c1ccccc1.O=C(O)CC(O)(CC(=O)O)C(=O)O (stereo not shown) | 4.45% |
| CCCn1c(=O)c(C(=O)NCc2ccccc2)c(O)c2ccccc21 | 7.64% |
| CCCCN(CC)C(=S)Nc1ccc2nc(N3CCN(C)CC3)cc(C)c2c1 | -56.3% |
| Clc1ccc(-c2nnc3c4ccccc4nc(N4CCOCC4)n23)cc1Cl | -64.7% |
| O=C(CN1CCN(c2ccccn2)CC1)Nc1ccc([N+](=O)[O-])cc1C(=O)Nc1ccccc1F | -34.7% |
| CCOCCCNC(=O)C(NC(=O)c1ccc(NC(C)=O)cc1)c1ccc(C)cc1 (stereo not shown) | -20.5% |
| Cc1cc(C)c2nc(N(CCCN(C)C)C(=O)c3ccc(S(=O)(=O)N4CC(C)OC(C)C4)cc3)sc2c1.Cl (stereo not shown) | -33.7% |
| Cc1cc(S(=O)(=O)N2CCCC(C(=O)Nc3ccc(C(=O)O)cc3)C2)ccc1Cl (stereo not shown) | 10.2% |
| COc1ccc(Cn2nnnc2C(c2cc3cc(C)cc(C)c3[nH]c2=O)N2CCOCC2)cc1 (stereo not shown) | -58.2% |
| COc1ccc(CN(CCC(c2ccccc2)c2ccc(OC(C)C)cc2)C(=O)CCl)cc1OC (stereo not shown) | -1.82% |
| CN1CCCC(OC(=O)c2ccc(S(=O)(=O)N(C)C)cc2)C1.Cl (stereo not shown) | 8.58% |
| CSCCC(NS(=O)(=O)/C=C/c1ccccc1)C(=O)NCCc1ccc(S(N)(=O)=O)cc1 (stereo not shown) | 7.59% |
| Cc1ccc(C(=O)NCCN2C3=NC[C@H](C)N3C[C@H]2Cc2ccc(O)cc2)cc1Br | -8.85% |
| CC(=C/c1ccccc1)/C=N/NC(=O)c1ccccn1 | -30.3% |
| O=C(CN1C(=O)c2ccc([N+](=O)[O-])cc2C1=O)NCc1ccco1 | 12.4% |
| Cc1cccc(OCc2nnc(SCC(=O)Nc3cccc(C(=O)N4CCOCC4)c3)o2)c1C | -2.16% |
| Cc1cc(OCCCn2ccnc2)cc(C(C)C)c1 | -14.4% |
| CC1(CCc2ccc3c(c2)OCO3)NC(=O)c2ccccc2N1 (stereo not shown) | -7.78% |
| CC(Oc1ccc2c3c(c(=O)oc2c1)CCCC3)C(=O)NCC(O)c1ccccc1 (stereo not shown) | 16.8% |
| COc1ccccc1N(CC(O)CN1CCOCC1)S(=O)(=O)c1ccccc1 (stereo not shown) | 12.7% |

| SMILES | hERG current change (%, negative = inhibition) at 10uM |
| --- | --- |
| CCOCCCNC(=O)C(NC(=O)c1ccccn1)c1ccc(C)cc1 (stereo not shown) | -0.00042% |
| O=C(CCN1C(=O)c2ccccc2C1=O)Nc1ccc(F)cc1 | -6% |
| Cc1cccc(-c2noc(-c3ccc4c(c3)OCO4)n2)c1 | 7.53% |
| Cc1cc2c(c(=O)o1)C(c1cccs1)C(C#N)=C(N)O2 (stereo not shown) | 4% |
| Cc1cccc(NC(=O)c2ccc([N+](=O)[O-])cc2Cl)n1 | -22.8% |
| CC(=O)Nc1ccc(SC[C@H](c2ccccc2)N2CCN(CCc3ccccc3)CCC2=O)cc1 | -75.1% |
| O=C(NCC(c1cccnc1)N1CCN(c2ccc(F)cc2)CC1)Oc1ccccc1 (stereo not shown) | -26.4% |
| CCOC(=O)C1=C(C)N=c2s/c(=C\c3ccc(OCC(=O)O)cc3)c(=O)n2C1c1ccccc1OC (stereo not shown) | 12.8% |
| Cl.OCCCCNCc1ccc(OCc2ccc(Cl)cc2Cl)cc1 | -51.6% |
| OCCOCCn1c(CCNc2nc(-c3ccc(F)cc3)cs2)nc2cc(C(F)(F)F)ccc21 | -61.1% |
| c1cc2c3c(cccc3c1)C(N1CCCCCC1)=N2 | -67% |
| CCN(CC)CCCNC(=O)c1cc(Nc2ccc(OC)cc2)nc2ccccc12 | -53.8% |
| CCOC(=O)c1c(C)[nH]c(C)c1S(=O)(=O)NCC1CCN(Cc2ccc(C)cc2)CC1 | -60.2% |
| Cc1cccc(CN2CCc3c([nH]c4ccccc34)C2C(C)(C)C)n1 (stereo not shown) | 3.57% |
| Cc1ccc(CC(=O)N2CCN(C)CC2)cc1 | 18.1% |
| COc1ccccc1N1CCN(C(=O)CCCCCn2c(=O)[nH]c3ccsc3c2=O)CC1 | -24.7% |
| Cc1ccc(OCCC(=O)Nc2ccc(S(=O)(=O)Nc3cc(C)nc(C)n3)cc2)cc1 | 1.18% |
| Cc1ccc(C)c(NC(=O)CCNS(=O)(=O)c2ccc3[nH]c(=O)oc3c2)c1 | 11.4% |
| CN(C)S(=O)(=O)c1cccc(C(=O)Nc2cc(Cl)cc(Cl)c2)c1 | 4.25% |

Source: PMC4336329 (PLoS ONE, 2015)
